Source: the supplement of paper PMC7366291
Counter-ions that a name gives are not always drawn. ± gives the standard deviation of the averaged measurements.

What follows are molecules tested on Danio rerio Tg(wt1b:EGFP) embryo, pronephros (assay: glomerular width (mean of left and right), fold change vs DMSO control; higher = wider glomerulus). Conditions: 25 µM; exposure: 24-48 hpf.
In short: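 Dechorionated Tg(wt1b:EGFP) zebrafish embryos were treated with 25 μM compound in 0.5% DMSO, in HEPES-buffered E3 with 0.003% PTU, from 24 to 48 hpf at 28.5°C. On maximum projections of dorsal pronephros images, 16 hand-placed reference points in Fiji gave distances and angles, and values more than 2 SD from the feature mean were left out. Results are fold changes over the mean of same-day DMSO-treated embryos.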

Structure (SMILES) | glomerular width
OCCOCCN1CCN(C(c2ccccc2)c2ccc(Cl)cc2)CC1 (stereo not given) [Hydroxyzine dihydrochloride] | 1.02 ± 0.013
O=C(O)CCC(=O)c1ccc(-c2ccccc2)cc1 [Fenbufen] | 0.729 ± 0.11
CC(=O)OCC(=O)[C@@]1(OC(C)=O)[C@@H](C)C[C@H]2[C@@H]3C[C@H](F)C4=CC(=O)C=C[C@]4(C)[C@@]3(F)[C@@H](O)C[C@@]21C [Diflorasone Diacetate] | 1.32 ± 0.052
CN(Cc1cnc2nc(N)nc(N)c2n1)c1ccc(C(=O)N[C@@H](CCC(=O)O)C(=O)O)cc1 [Methotrexate] | 1.0099 ± 0.0002
CCCCNC(=O)NS(=O)(=O)c1ccc(C)cc1 [Tolbutamide] | 1.01 ± 0.014
CC(=O)O[C@]1(C(C)=O)CC[C@H]2[C@@H]3C=C(Cl)C4=CC(=O)CC[C@]4(C)[C@H]3CC[C@@]21C [Chlormadinone acetate] | 0.909 ± 0.053
CC(C)C(=O)Nc1ccc([N+](=O)[O-])c(C(F)(F)F)c1 [Flutamide] | 1.12 ± 0.03
Cn1c(=O)c2c(ncn2CC(=O)O)n(C)c1=O [Acefylline] | 1 ± 0.029
CN(C)CCC[C@@]1(c2ccc(F)cc2)OCc2cc(C#N)ccc21 [Escitalopram oxalate] | 0.9778 ± 0.0032
Cc1cccc(C)c1NC(=O)C1CCCCN1C (stereo not given) [Mepivacaine hydrochloride] | 1.06 ± 0.058
Cc1cc(NS(=O)(=O)c2ccc(N)cc2)no1 [Sulfamethoxazole] | 1.05 ± 0.026
CO[C@@]1(NC(=O)CSCC#N)C(=O)N2C(C(=O)O)=C(CSc3nnnn3C)CS[C@@H]21 [Cefmetazole sodium salt] | 1.004 ± 0.0038
CC1(C)O[C@@H]2[C@@H](CO[C@@]3(COS(N)(=O)=O)OC(C)(C)O[C@@H]23)O1 [Topiramate] | 1.086 ± 0.0046
Cc1cccc(N(C)C(=S)Oc2ccc3ccccc3c2)c1 [Tolnaftate] | 0.952 ± 0.03
CCCCC(=O)N(Cc1ccc(-c2ccccc2-c2nnn[nH]2)cc1)[C@H](C(=O)O)C(C)C [Valsartan] | 1.09 ± 0.026
Cc1cc(-c2ccccc2)nnc1NCCN1CCOCC1 [Minaprine dihydrochloride] | 1.03 ± 0.03
Nc1nc(=O)[nH]cc1F [Flucytosine] | 1.0052 ± 0.0006
CN1CCOC(c2ccccc2)c2ccccc2C1 (stereo not given) [Nefopam hydrochloride] | 0.982 ± 0.05

Structure (SMILES) | glomerular width
Nc1ccn([C@@H]2O[C@H](CO)[C@@H](O)C2(F)F)c(=O)n1 [Gemcitabine] | 0.99 ± 0.053
Clc1ccc(CCC(Cn2ccnc2)Sc2c(Cl)cccc2Cl)cc1 (stereo not given) [Butoconazole nitrate] | 0.767 ± 0.047
COc1ccc(CN2CCN(C(c3ccc(F)cc3)c3ccc(F)cc3)CC2)c(OC)c1OC [Lomerizine hydrochloride] | 0.9746 ± 0.0083
CCCCOc1ccc(OCCCN2CCOCC2)cc1 [Pramoxine hydrochloride] | 0.951 ± 0.025
C[C@H](N)[C@H](O)c1cccc(O)c1 [Metaraminol bitartrate] | 0.961 ± 0.083
CCN(CC)CCN[C@@H](C(=O)OCCC(C)C)c1ccccc1 [Camylofine chlorhydrate] | 1.02 ± 0.018
C[C@]12CC[C@@H]3c4ccc(O)cc4CC[C@H]3[C@@H]1CCC2=O [Estrone] | 0.983 ± 0.0046
CC(C)Cn1cnc2c(N)nc3ccccc3c21 [Imiquimod] | 0.944 ± 0.089
NCCc1c[nH]cn1 [Histamine dihydrochloride] | 0.9518 ± 0.0028
CN(Cc1cc(Br)cc(Br)c1N)C1CCCCC1 [Bromhexine hydrochloride] | 0.984 ± 0.067
c1ccc(CN(CC2=NCCN2)c2ccccc2)cc1 [Antazoline hydrochloride] | 1.04 ± 0.016
N#Cc1ccc(C(c2ccc(C#N)cc2)n2cncn2)cc1 [Letrozole] | 1.023 ± 0.0059
C=CC[N@@+]12CC[C@@]34c5ccccc5N5/C=C6/[C@H]7C[C@H]8[C@@]9(CC[N@@+]8(CC=C)C/C7=C/CO)c7ccccc7N(/C=C(/[C@@H](C[C@@H]31)/C(=C\CO)C2)[C@H]54)[C@@H]69 [Alcuronium chloride] | 1.03 ± 0.052
Cc1ccccc1N1C(=O)c2cc(S(N)(=O)=O)c(Cl)cc2NC1C (stereo not given) [Metolazone] | 1 ± 0.062
NC(=O)c1cnccn1 [Pyrazinamide] | 1.04 ± 0.034
OCc1cc(C(O)CNCCCCCCOCCCCc2ccccc2)ccc1O (stereo not given) [Salmeterol] | 0.665 ± 0.017
CN(C)c1ccc(O)c2c1C[C@H]1C[C@H]3[C@H](N(C)C)C(O)=C(C(N)=O)C(=O)[C@@]3(O)C(O)=C1C2=O [Minocycline hydrochloride] | 1.02 ± 0.024
